This passage reports normalised cell viability results from the supplement of paper PMC6609913.

Structures can show the parent of a compound that is named as a salt. ± gives the standard deviation of the averaged measurements. The full ranking holds about 1,300 compounds; the median of “normalised cell viability” is about 1, and the lowest 2% start at about 0.15. The sample as a whole holds a higher share of the lowest values than the screen did.

For the experiment, the system named is V-C8 + BRCA2 (BRCA2-proficient hamster cells). Put plainly: normalised cell viability (fraction of plate median); higher = more viable cells (less toxic). The following applies: 5 µM. The procedure, abridged: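 Hamster V-C8 cells lacking BRCA2 and V-C8 cells with BRCA2 restored were seeded in 96-well plates. Library drugs (10 mM DMSO stocks) were added 24 h later at 5 μM in 100 μl medium, next to DMSO control wells, for 3 days (screen 1) or 6 days (screen 2). Cell viability was read by resazurin assay, median-plate normalised (modified robust per cent of sample), and triplicate wells were averaged.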

Regarding `COc1ccc2cc(CCC(C)=O)ccc2c1` [Nabumetone], the normalised cell viability is, setting by setting: (treatment time: 3 days) 1.05 ± 0.12; (treatment time: 6 days) 1.02 ± 0.044.

Consider `Clc1ccc(CO/N=C(\Cn2ccnc2)c2ccc(Cl)cc2Cl)c(Cl)c1` [Oxiconazole Nitrate], for which the normalised cell viability (treatment time: 3 days) turned out to be 1.07 ± 0.16 and the normalised cell viability (treatment time: 6 days) worked out at 0.675 ± 0.12.

Regarding `Nc1ccc(S(=O)(=O)Nc2ccnn2-c2ccccc2)cc1` [Sulfaphenazole], the normalised cell viability stood at 1.07 ± 0.02 (treatment time: 3 days) and 1.01 ± 0.041 (treatment time: 6 days).

On to `NS(=O)(=O)c1cc2c(cc1C(F)(F)F)NC(Cc1ccccc1)NS2(=O)=O` (configuration not stated) [Bendroflumethiazide], for which the normalised cell viability is, setting by setting: (treatment time: 3 days) 0.992 ± 0.096; (treatment time: 6 days) 1.03 ± 0.032.

Take `C[C@@H]1CN(c2c(F)c(N)c3c(=O)c(C(=O)O)cn(C4CC4)c3c2F)C[C@H](C)N1` [Sparfloxacin]: the normalised cell viability is, setting by setting: (treatment time: 3 days) 1.027 ± 0.009; (treatment time: 6 days) 1.05 ± 0.056.

For the molecule `CC(C)(C)c1ccc(C(O)CCCN2CCC(C(O)(c3ccccc3)c3ccccc3)CC2)cc1` (configuration not stated) [Terfenadine], the normalised cell viability is 0.118 ± 0.0067 (treatment time: 3 days) and 0.103 ± 0.0052 (treatment time: 6 days).

For the molecule `CC(=O)N(CC(O)CN(C(C)=O)c1c(I)c(C(=O)NCC(O)CO)c(I)c(C(=O)NCC(O)CO)c1I)c1c(I)c(C(=O)NCC(O)CO)c(I)c(C(=O)NCC(O)CO)c1I` (configuration not stated) [Iodixanol], the normalised cell viability is 0.975 ± 0.053 (treatment time: 3 days) and 1 ± 0.059 (treatment time: 6 days).

As for `Cc1cc(-c2ccccc2)nnc1NCCN1CCOCC1` [Minaprine dihydrochloride], the normalised cell viability (treatment time: 3 days) amounted to 1.1 ± 0.02 and the normalised cell viability (treatment time: 6 days) amounted to 1.03 ± 0.048.

Consider `Cn1cnc([N+](=O)[O-])c1Sc1ncnc2[nH]cnc12` [Azathioprine], for which the normalised cell viability was 0.93 ± 0.032 (treatment time: 3 days) and 0.93 ± 0.045 (treatment time: 6 days).

In the case of `CC(C)c1c(C(=O)Nc2ccccc2)c(-c2ccccc2)c(-c2ccc(F)cc2)n1CC[C@@H](O)C[C@@H](O)CC(=O)O` [Atorvastatin], the normalised cell viability runs as follows: (treatment time: 3 days) 0.701 ± 0.01; (treatment time: 6 days) 0.743 ± 0.017.

Regarding `CCCOc1ccc2[nH]c(NC(=O)OC)nc2c1` [Oxibendazol], the normalised cell viability worked out at 0.18 ± 0.0021 (treatment time: 3 days) and 0.194 ± 0.0035 (treatment time: 6 days).

As to `O=C(O)CCc1nc(-c2ccccc2)c(-c2ccccc2)o1` [Oxaprozin], the normalised cell viability (treatment time: 3 days) turned out to be 1.06 ± 0.11 and the normalised cell viability (treatment time: 6 days) came out at 1.12 ± 0.078.

Turning to `O=C1C=CC(=O)c2c1ccc1c2ccc2ccccc21` [Chrysene-1,4-quinone], the normalised cell viability runs as follows: (treatment time: 3 days) 1.024 ± 0.0027; (treatment time: 6 days) 1 ± 0.11.

As for `Nc1nc(NC2CC2)c2ncn([C@H]3C=C[C@@H](CO)C3)c2n1` [Abacavir Sulfate], the normalised cell viability came out at 1.04 ± 0.02 (treatment time: 3 days) and 1.07 ± 0.034 (treatment time: 6 days).

As to `O=C(O[C@@H]1C[C@@H]2C[C@H]3C[C@H](C1)N2CC3=O)c1c[nH]c2ccccc12` [Dolasetron mesilate], the normalised cell viability came to 1.06 ± 0.19 (treatment time: 3 days) and 1.02 ± 0.03 (treatment time: 6 days).

As to `CN(C)CCC=C1c2ccccc2C=Cc2ccccc21` [Cyclobenzaprine hydrochloride], the normalised cell viability reads like this: (treatment time: 3 days) 1.06 ± 0.062; (treatment time: 6 days) 1.08 ± 0.034.

Regarding `CC=CC1=C(C(=O)O)N2C(=O)[C@@H](NC(=O)[C@H](N)c3ccc(O)cc3)[C@H]2SC1` [Cefprozil], the normalised cell viability by setting is: (treatment time: 3 days) 0.951 ± 0.071; (treatment time: 6 days) 0.908 ± 0.072.

For the molecule `c1ccc2c(c1)CCCc1cc(NCCN3CCOCC3)nnc1-2`, the normalised cell viability by setting is: (treatment time: 3 days) 0.803 ± 0.038; (treatment time: 6 days) 0.87 ± 0.091.

Turning to `Cc1ccnc2c1NC(=O)c1cccnc1N2C1CC1` [Nevirapine], the normalised cell viability was found to be 1.03 ± 0.087 (treatment time: 3 days) and 1.05 ± 0.047 (treatment time: 6 days).

On to `c1ccc(-c2ccc(C(c3ccccc3)n3ccnc3)cc2)cc1` (configuration not stated) [Bifonazole], for which the normalised cell viability reads like this: (treatment time: 3 days) 0.951 ± 0.042; (treatment time: 6 days) 0.914 ± 0.066.

As to `Nc1ccn([C@@H]2O[C@H](CO)[C@@H](O)C2(F)F)c(=O)n1` [Gemcitabine], the normalised cell viability (treatment time: 3 days) was 0.212 ± 0.014 and the normalised cell viability (treatment time: 6 days) stood at 0.183 ± 0.0099.

As for `Nc1ccc(S(=O)(=O)Nc2ncccn2)cc1` [Sulfadiazine], the normalised cell viability runs as follows: (treatment time: 3 days) 1.01 ± 0.068; (treatment time: 6 days) 1.024 ± 0.0048.

As for `CN[C@H](CC(C)C)C(=O)N[C@H]1C(=O)N[C@@H](CC(N)=O)C(=O)N[C@H]2C(=O)N[C@H]3C(=O)N[C@H](C(=O)N[C@H](C(=O)O)c4cc(O)cc(O)c4-c4cc3ccc4O)[C@H](O)c3ccc(c(Cl)c3)Oc3cc2cc(c3O[C@@H]2O[C@H](CO)[C@@H](O)[C@H](O)[C@H]2O[C@H]2C[C@](C)(N)[C@H](O)[C@H](C)O2)Oc2ccc(cc2Cl)[C@H]1O` [Vancomycin hydrochloride], the normalised cell viability reads like this: (treatment time: 3 days) 0.177 ± 0.0067; (treatment time: 6 days) 0.17 ± 0.018.

For the molecule `CC(C)(C(=O)O)c1ccc(C(O)CCCN2CCC(C(O)(c3ccccc3)c3ccccc3)CC2)cc1` (configuration not stated) [Fexofenadine HCl], the normalised cell viability runs as follows: (treatment time: 3 days) 1.02 ± 0.051; (treatment time: 6 days) 1.04 ± 0.026.

With `COc1cc(OC)c(C(=O)CCCN2CCCC2)c(OC)c1` [Buflomedil hydrochloride], the normalised cell viability by setting is: (treatment time: 3 days) 1.04 ± 0.096; (treatment time: 6 days) 1.07 ± 0.025.

Regarding `O=C(Nc1ccc([N+](=O)[O-])cc1Cl)c1cc(Cl)ccc1O` [Niclosamide], the normalised cell viability (treatment time: 3 days) is 0.139 ± 0.0082 and the normalised cell viability (treatment time: 6 days) came to 0.127 ± 0.0065.

In the case of `CC(C)Oc1ccc2c(=O)c(-c3ccccc3)coc2c1` [Ipriflavone], the normalised cell viability by setting is: (treatment time: 3 days) 0.993 ± 0.029; (treatment time: 6 days) 1.08 ± 0.11.

Take `CCCCCCC[N+](CC)(CC)CCCCc1ccc(Cl)cc1` [Clofilium tosylate]: the normalised cell viability came to 0.897 ± 0.063 (treatment time: 3 days) and 0.935 ± 0.094 (treatment time: 6 days).

For the molecule `COc1cc2c(cc1OC)C(=O)C(CC1CCN(Cc3ccccc3)CC1)C2` (configuration not stated) [Donepezil hydrochloride], the normalised cell viability is, setting by setting: (treatment time: 3 days) 1.007 ± 0.0092; (treatment time: 6 days) 1.05 ± 0.074.

For the molecule `CC(=O)CC(c1ccc([N+](=O)[O-])cc1)c1c(O)c2ccccc2oc1=O` (configuration not stated) [Acenocoumarol], the normalised cell viability came to 0.92 ± 0.023 (treatment time: 3 days) and 0.979 ± 0.053 (treatment time: 6 days).

For the molecule `CCN(CC)CCOCCOC(=O)C1(c2ccccc2)CCCC1` [Carbetapentane citrate], the normalised cell viability by setting is: (treatment time: 3 days) 0.163 ± 0.0089; (treatment time: 6 days) 0.181 ± 0.0049.

In the case of `Cc1c(Cl)cccc1Nc1ncccc1C(=O)O` [Clonixin Lysinate], the normalised cell viability by setting is: (treatment time: 3 days) 0.938 ± 0.067; (treatment time: 6 days) 0.983 ± 0.046.

As for `O=C(NCCO[N+](=O)[O-])c1cccnc1` [Nicorandil], the normalised cell viability stood at 1.11 ± 0.072 (treatment time: 3 days) and 1.11 ± 0.13 (treatment time: 6 days).

`CCOCCn1c(N2CCCN(C)CC2)nc2ccccc21` [Emedastine]: the normalised cell viability worked out at 1.07 ± 0.11 (treatment time: 3 days) and 1.06 ± 0.032 (treatment time: 6 days).

As to `C=C(NC(=O)C(=C)NC(=O)c1csc(C2=N[C@@H]3c4csc(n4)[C@H]4NC(=O)c5csc(n5)[C@H]([C@](C)(O)[C@@H](C)O)NC(=O)[C@H]5CSC(=N5)/C(=C/C)NC(=O)[C@H]([C@@H](C)O)NC(=O)c5csc(n5)[C@]3(CC2)NC(=O)[C@H](C)NC(=O)C(=C)NC(=O)[C@H](C)NC(=O)[C@H]([C@@H](C)CC)N[C@@H]2C=Cc3c([C@H](C)O)cc(nc3[C@H]2O)C(=O)O[C@@H]4C)n1)C(N)=O` [Thiostrepton], the normalised cell viability reads like this: (treatment time: 3 days) 0.135 ± 0.0082; (treatment time: 6 days) 0.126 ± 0.013.

`COC(=O)Nc1nc2cc(C(=O)c3ccccc3)ccc2[nH]1` [Mebendazole]: the normalised cell viability is 0.163 ± 0.013 (treatment time: 3 days) and 0.151 ± 0.0072 (treatment time: 6 days).

Consider `C[C@@H]1CCC[C@H](C)N1NC(=O)c1ccc(Cl)c(S(N)(=O)=O)c1` [Clopamide], for which the normalised cell viability is, setting by setting: (treatment time: 3 days) 1.22 ± 0.11; (treatment time: 6 days) 0.9899 ± 0.0083.

For the molecule `NC12CC3CC(CC(C3)C1)C2` [Adamantamine fumarate], the normalised cell viability is 0.885 ± 0.035 (treatment time: 3 days) and 0.95 ± 0.053 (treatment time: 6 days).

Take `CC[C@H](C)C(=O)O[C@H]1CCC=C2C=C[C@H](C)[C@H](CC[C@@H]3C[C@@H](O)CC(=O)O3)[C@H]21` [Mevastatin]: the normalised cell viability (treatment time: 3 days) came out at 0.246 ± 0.0034 and the normalised cell viability (treatment time: 6 days) amounted to 0.23 ± 0.011.

In the case of `Cc1cn[nH]c1` [Fomepizole], the normalised cell viability (treatment time: 3 days) came to 1.07 ± 0.021 and the normalised cell viability (treatment time: 6 days) was determined as 0.9639 ± 0.0076.

As for `NC(N)=Nc1nc(CSCC/C(N)=N/S(N)(=O)=O)cs1` [Famotidine], the normalised cell viability is, setting by setting: (treatment time: 3 days) 1.16 ± 0.079; (treatment time: 6 days) 1.1 ± 0.096.

With `O=C(O)CCC(=O)Nc1ccc(S(=O)(=O)Nc2nccs2)cc1` [Succinylsulfathiazole], the normalised cell viability (treatment time: 3 days) is 0.979 ± 0.083 and the normalised cell viability (treatment time: 6 days) came to 1.04 ± 0.04.

Regarding `NC(=O)c1cc[n+](CC2=C(C(=O)[O-])N3C(=O)[C@@H](NC(=O)[C@@H](c4ccccc4)S(=O)(=O)O)[C@H]3SC2)cc1` [Cefsulodin sodium salt], the normalised cell viability is 0.981 ± 0.043 (treatment time: 3 days) and 1.06 ± 0.048 (treatment time: 6 days).

`CCOC(=O)/C=C(C)/C=C/C=C(C)/C=C/c1c(C)cc(OC)c(C)c1C` [Etretinate]: the normalised cell viability was determined as 1.01 ± 0.043 (treatment time: 3 days) and 1.13 ± 0.071 (treatment time: 6 days).

For the molecule `CC(C)C(=O)c1c(C(C)C)nn2ccccc12` [Ibudilast], the normalised cell viability by setting is: (treatment time: 3 days) 0.987 ± 0.062; (treatment time: 6 days) 0.981 ± 0.061.

On to `C[C@H]1c2cccc(O)c2C(=O)C2=C(O)[C@]3(O)C(=O)C(C(N)=O)=C(O)[C@@H](N(C)C)[C@@H]3[C@@H](O)[C@@H]21` [Doxycycline hydrochloride], for which the normalised cell viability is 0.947 ± 0.025 (treatment time: 3 days) and 0.982 ± 0.033 (treatment time: 6 days).
